# Experimental data reported in PubChem BioAssay (NCI).
# About 83,000 compounds went through this panel and 20% of them were active in at least one assay; those are over-represented in the sample as a whole.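 For each line, cells grew in 96-well plates with the test compound present at a single concentration for 48 hours.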 Unmarked numbers belong to inactive results. Activity calls are given as the source filed them. Rule for the calls: active = growth percent below 10; inactive = the rest.
# Tests used:
# Assay in all cases: NCI-60 one-dose screen, 48 h (100 = growth as untreated, 0 = no growth, -100 = all killed)
# Details in all cases: 10 µM unless noted
# [1] = system: NCI-H23 lung
# [2] = system: NCI-H226 lung
# [3] = system: NCI-H322M lung
# [4] = system: HOP-62 NSCLC
# [5] = system: NCI-H460 lung
# [6] = system: HOP-92 NSCLC
# [7] = system: NCI-H522 lung
# [8] = system: A549/ATCC NSCLC
# [9] = system: 786-0 renal
# [10] = system: COLO 205 colon
# [11] = system: DU-145 prostate
# [12] = system: K-562 leukemia
# [13] = system: MALME-3M melanoma
# [14] = system: MDA-MB-231 breast
# [15] = system: RXF 393 renal
# [16] = system: SF-268 CNS
# [17] = system: SF-295 CNS
# [18] = system: SF-539 CNS
# [19] = system: UACC-257 melanoma
# [20] = system: M14 melanoma
SMILES,growth [1],growth [2],growth [3],growth [4],growth [5],growth [6],growth [7],growth [8],growth [9],growth [10],growth [11],growth [12],growth [13],growth [14],growth [15],growth [16],growth [17],growth [18],growth [19],growth [20]
COc1ccc(-c2cn3c(ccc4ccccc43)n2)cc1,97.5%,88%,87.3%,80.6%,97.7%,92.1%,87.5%,107%,111%,112%,104%,94.7%,106%,83.3%,121%,101%,89.9%,90.5%,118%,112%
C=C1CC2(OC1=O)C(=O)Nc1ccccc12 (stereo not given),67.7%,72.9%,93.8%,108%,77.8%,9.19% (active),-45.7% (active),100%,76.2%,10.3%,43%,21.8%,12.4%,65.6%,-13.3% (active),98%,96%,47.3%,71.9%,59.1%
CCOC(=O)c1cnc2ccc(Br)cc2c1Nc1cccc(S(=O)(=O)NC)c1,84.7%,90.8%,98.3%,92.3%,102%,102%,83.6%,104%,103%,128%,103%,100%,99.1%,95.4%,99.5%,94.9%,94.2%,98.2%,114%,114%
Cc1ccc(-c2nc(/C=N/Nc3cc(C)nc4ccc(Br)cc34)c(C)o2)cc1,79.2%,86.6%,-36.8% (active),97.7%,-81% (active),18.9%,-67.1% (active),-56.1% (active),-67% (active),-68.6% (active),-33.3% (active),-33.2% (active),-82% (active),-91.9% (active),-94.1% (active),-59.4% (active),85.7%,71.3%,97%,-50.2% (active)
CC(=O)CC(C)(C)c1ccc(Cl)cc1,95.5%,99%,107%,93.3%,108%,80%,95.5%,103%,97.8%,116%,108%,101%,108%,106%,98%,95.7%,101%,102%,101%,96.8%
Nc1cc(O)cc2cccnc12,53.1%,94.4%,104%,86.6%,67.6%,103%,50.6%,86.3%,105%,113%,107%,88%,89.8%,78.5%,135%,107%,95.4%,101%,91.2%,83.8%
O=[N+]([O-])c1cccc(-c2nc3sccn3c2-c2ccnc(NCCCNS(=O)(=O)c3cccc(F)c3)n2)c1,-9.68% (active),-5.67% (active),45.2%,13.1%,16.3%,46.3%,-8.69% (active),7.27% (active),43.4%,-2.26% (active),9.77% (active),4.26% (active),-10.6% (active),47.6%,52%,11.8%,5.83% (active),34.8%,-15.2% (active),-1.16% (active)
CN(C)c1ccc(/C=C(\C#N)c2nc3ccccc3s2)cc1,102%,101%,86.8%,116%,103%,104%,92.7%,105%,96.8%,123%,120%,119%,111%,106%,116%,102%,92.9%,100%,93.5%,110%
